# Source: paper PMC4081100, “A DNA-binding-site landscape and regulatory network analysis for NAC transcription factors in Arabidopsis thaliana”
# Assays:
# Experiment in all cases: universal protein binding microarray (PBM); transcription factors of Arabidopsis thaliana; high values mean tight binding
# [1] = biological target: T1, GST-ANAC092(1-285) full length (Arabidopsis thaliana, UniProt Q9FKA0 1-285); details: protein: recombinant; tags: GST; chain copies: 2; dsDNA, one strand shown
# T1 sequence: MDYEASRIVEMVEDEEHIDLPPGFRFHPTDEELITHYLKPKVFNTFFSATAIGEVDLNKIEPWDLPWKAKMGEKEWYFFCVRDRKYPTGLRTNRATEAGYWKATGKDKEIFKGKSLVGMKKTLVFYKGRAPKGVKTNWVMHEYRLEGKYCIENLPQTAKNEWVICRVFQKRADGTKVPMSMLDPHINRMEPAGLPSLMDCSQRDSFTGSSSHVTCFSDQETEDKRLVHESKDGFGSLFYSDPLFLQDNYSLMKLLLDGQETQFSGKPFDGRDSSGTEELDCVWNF
# Outline: (§1)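 GST-tagged NAC-domain, full-length or DNA-binding-domain proteins were induced in cells, with zinc acetate added for zinc-finger proteins. They were purified on glutathione–Sepharose 4B and quantified by A280 or anti-GST western blot. Each was applied at 200 to 500 nM final, in duplicate, to custom all-10-mer Agilent 4 × 180K arrays made double-stranded by primer extension, with gapped and ungapped 8-mers scored. Binding is the normalised enrichment score (E-score).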
# GST-NAP(1-166) = biological target: T2, GST-NAP(1-166) (Arabidopsis thaliana, UniProt O49255 1-166); details: protein: recombinant; tags: GST; chain copies: 2; dsDNA, one strand shown
# T2 sequence: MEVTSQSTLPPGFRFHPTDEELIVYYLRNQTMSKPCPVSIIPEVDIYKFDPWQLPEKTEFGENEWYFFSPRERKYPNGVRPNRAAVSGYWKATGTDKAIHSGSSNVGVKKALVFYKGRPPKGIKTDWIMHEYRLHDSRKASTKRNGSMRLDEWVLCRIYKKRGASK
# Outline: as §1
# GST-NST2(1-184) = biological target: T3, GST-NST2(1-184) (Arabidopsis thaliana, UniProt Q9M274 1-184); details: protein: recombinant; tags: GST; chain copies: 2; dsDNA, one strand shown
# T3 sequence: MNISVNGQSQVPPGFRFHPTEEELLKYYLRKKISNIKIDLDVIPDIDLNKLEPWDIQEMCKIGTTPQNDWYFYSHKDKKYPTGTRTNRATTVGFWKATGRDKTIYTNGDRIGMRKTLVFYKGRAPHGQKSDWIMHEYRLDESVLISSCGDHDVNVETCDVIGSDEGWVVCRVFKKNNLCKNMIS
# Outline: as §1
# GST-SND1(1-203) = biological target: T4, GST-SND1(1-203) (Arabidopsis thaliana, UniProt Q9LPI7 1-203); details: protein: recombinant; tags: GST; chain copies: 2; dsDNA, one strand shown
# T4 sequence: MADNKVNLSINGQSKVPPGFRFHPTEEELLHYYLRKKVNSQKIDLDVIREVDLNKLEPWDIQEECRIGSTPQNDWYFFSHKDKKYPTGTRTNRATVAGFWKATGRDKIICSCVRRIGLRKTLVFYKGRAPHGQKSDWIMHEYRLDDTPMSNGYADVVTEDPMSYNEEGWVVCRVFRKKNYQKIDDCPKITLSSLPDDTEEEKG
# Outline: as §1
# GST-WRKY1(266-371) = GST-WRKY1(266-371) (Arabidopsis thaliana, UniProt Q9SI37 266-371); details: protein: recombinant; tags: GST; dsDNA, one strand shown
# Outline: as §1
# GST-NTL6(1-168) = GST-NTL6(1-168) (Arabidopsis thaliana, UniProt Q9SCK6 1-168); details: protein: recombinant; tags: GST; chain copies: 2; dsDNA, one strand shown
# Outline: as §1
# GST-ANAC019 NAC domain = biological target: T5, GST-ANAC019 NAC domain (Arabidopsis thaliana, UniProt Q9C932 14-162); details: protein: recombinant; tags: GST; chain copies: 2; dsDNA, one strand shown
# T5 sequence: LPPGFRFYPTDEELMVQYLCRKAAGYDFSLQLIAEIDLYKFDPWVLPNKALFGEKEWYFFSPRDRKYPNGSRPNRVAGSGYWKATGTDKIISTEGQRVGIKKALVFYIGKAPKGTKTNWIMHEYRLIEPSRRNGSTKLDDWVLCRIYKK
# Outline: as §1
# GST-NTL8 NAC domain = biological target: T6, GST-NTL8 NAC domain (Arabidopsis thaliana, UniProt Q9XIN7 14-156); details: protein: recombinant; tags: GST; chain copies: 2; dsDNA, one strand shown
# T6 sequence: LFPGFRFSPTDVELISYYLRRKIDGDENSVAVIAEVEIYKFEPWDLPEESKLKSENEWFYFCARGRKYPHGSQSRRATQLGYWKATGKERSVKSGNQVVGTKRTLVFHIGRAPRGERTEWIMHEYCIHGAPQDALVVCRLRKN
# Outline: as §1
# GST-ATAF1 NAC domain = biological target: T7, GST-ATAF1 NAC domain (Arabidopsis thaliana, UniProt Q39013 7-158); details: protein: recombinant; tags: GST; chain copies: 2; dsDNA, one strand shown
# T7 sequence: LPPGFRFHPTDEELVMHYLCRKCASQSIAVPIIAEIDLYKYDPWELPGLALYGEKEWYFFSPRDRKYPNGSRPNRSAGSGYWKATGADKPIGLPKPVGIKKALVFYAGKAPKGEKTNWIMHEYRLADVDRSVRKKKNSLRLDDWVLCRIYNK
# Outline: as §1
# GST-ANAC092(1-176) = biological target: T8, GST-ANAC092(1-176) (Arabidopsis thaliana, UniProt Q9FKA0 1-176); details: protein: recombinant; tags: GST; chain copies: 2; dsDNA, one strand shown
# T8 sequence: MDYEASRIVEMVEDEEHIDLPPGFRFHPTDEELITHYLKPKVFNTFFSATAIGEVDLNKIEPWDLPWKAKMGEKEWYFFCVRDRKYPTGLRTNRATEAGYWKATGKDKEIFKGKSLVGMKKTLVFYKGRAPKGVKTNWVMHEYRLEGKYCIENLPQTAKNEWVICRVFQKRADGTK
# Outline: as §1
# GST-ANAC055(1-171) = biological target: T9, GST-ANAC055(1-171) (Arabidopsis thaliana, UniProt Q9LDY8 1-171); details: protein: recombinant; tags: GST; chain copies: 2; dsDNA, one strand shown
# T9 sequence: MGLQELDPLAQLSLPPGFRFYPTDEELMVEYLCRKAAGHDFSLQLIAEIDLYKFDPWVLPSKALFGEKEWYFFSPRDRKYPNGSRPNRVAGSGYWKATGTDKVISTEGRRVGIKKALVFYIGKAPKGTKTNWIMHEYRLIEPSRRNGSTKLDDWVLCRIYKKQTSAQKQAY
# Outline: as §1
# GST-NTL6(1-168), sequence (Q9SCK6 1-168): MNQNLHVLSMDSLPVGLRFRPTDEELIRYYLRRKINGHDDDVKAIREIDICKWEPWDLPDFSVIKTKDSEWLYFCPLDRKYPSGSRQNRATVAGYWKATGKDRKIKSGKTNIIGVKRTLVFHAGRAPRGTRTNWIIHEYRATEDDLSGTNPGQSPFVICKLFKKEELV
# GST-WRKY1(266-371), sequence (Q9SI37 266-371): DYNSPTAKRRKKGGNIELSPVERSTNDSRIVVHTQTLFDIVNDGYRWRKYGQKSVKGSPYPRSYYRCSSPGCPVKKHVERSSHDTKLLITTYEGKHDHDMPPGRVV
sequence,measurement,setting,value
AGTCAGAA,binding signal,[1],0.0656 E-score
same,binding signal,GST-NAP(1-166),0.0823 E-score
same,binding signal,GST-NST2(1-184),0.119 E-score
same,binding signal,GST-SND1(1-203),0.101 E-score
same,binding signal,GST-WRKY1(266-371),0.416 E-score
AAGGGTCA,binding signal,GST-NTL6(1-168),0.0797 E-score
same,binding signal,GST-SND1(1-203),0.0922 E-score
same,binding signal,GST-WRKY1(266-371),0.409 E-score
GGGGTCAA,binding signal,GST-ANAC019 NAC domain,0.133 E-score
same,binding signal,[1],0.101 E-score
same,binding signal,GST-NTL8 NAC domain,0.154 E-score
same,binding signal,GST-SND1(1-203),0.0652 E-score
same,binding signal,GST-WRKY1(266-371),0.481 E-score
ACCTTACC,binding signal,GST-NTL6(1-168),0.306 E-score
same,binding signal,GST-ATAF1 NAC domain,0.0631 E-score
same,binding signal,[1],0.111 E-score
same,binding signal,GST-NTL8 NAC domain,0.417 E-score
same,binding signal,GST-SND1(1-203),0.152 E-score
ACGCCACG,binding signal,GST-ANAC092(1-176),0.382 E-score
same,binding signal,GST-ANAC019 NAC domain,0.147 E-score
same,binding signal,GST-ANAC055(1-171),0.14 E-score
same,binding signal,GST-ATAF1 NAC domain,0.0586 E-score
same,binding signal,[1],0.409 E-score
same,binding signal,GST-NST2(1-184),0.128 E-score
same,binding signal,GST-SND1(1-203),0.249 E-score
CACGCCAG,binding signal,GST-ANAC092(1-176),0.385 E-score
same,binding signal,GST-ANAC019 NAC domain,0.0856 E-score
same,binding signal,[1],0.429 E-score
same,binding signal,GST-SND1(1-203),0.178 E-score
CACGCTAG,binding signal,GST-ANAC092(1-176),0.389 E-score
same,binding signal,GST-ANAC019 NAC domain,0.115 E-score
same,binding signal,GST-ANAC055(1-171),0.101 E-score
same,binding signal,[1],0.426 E-score
same,binding signal,GST-NAP(1-166),0.0849 E-score
same,binding signal,GST-NST2(1-184),0.156 E-score
same,binding signal,GST-SND1(1-203),0.218 E-score
GAGGAAAC,binding signal,GST-ANAC092(1-176),0.0974 E-score
same,binding signal,GST-ATAF1 NAC domain,0.0627 E-score
same,binding signal,[1],0.0772 E-score
same,binding signal,GST-NAP(1-166),0.0571 E-score
same,binding signal,GST-NTL8 NAC domain,0.465 E-score
same,binding signal,GST-SND1(1-203),0.099 E-score
ATCGCGTG,binding signal,GST-ANAC092(1-176),0.382 E-score
same,binding signal,[1],0.441 E-score
same,binding signal,GST-NST2(1-184),0.135 E-score
same,binding signal,GST-SND1(1-203),0.266 E-score
CTGGCGTA,binding signal,GST-ANAC092(1-176),0.371 E-score
same,binding signal,GST-ANAC019 NAC domain,0.106 E-score
same,binding signal,GST-ANAC055(1-171),0.0635 E-score
same,binding signal,[1],0.396 E-score
same,binding signal,GST-NST2(1-184),0.203 E-score
same,binding signal,GST-SND1(1-203),0.409 E-score
CACACGCC,binding signal,GST-ANAC092(1-176),0.396 E-score
same,binding signal,GST-ANAC019 NAC domain,0.207 E-score
same,binding signal,GST-ANAC055(1-171),0.124 E-score
same,binding signal,GST-ATAF1 NAC domain,0.145 E-score
same,binding signal,[1],0.428 E-score
same,binding signal,GST-NST2(1-184),0.134 E-score
same,binding signal,GST-SND1(1-203),0.119 E-score
GGAGGGAA,binding signal,GST-NTL6(1-168),0.0867 E-score
same,binding signal,GST-ANAC019 NAC domain,0.104 E-score
same,binding signal,GST-NAP(1-166),0.074 E-score
same,binding signal,GST-NTL8 NAC domain,0.421 E-score
same,binding signal,GST-SND1(1-203),0.0554 E-score
GCACTCAA,binding signal,GST-ANAC092(1-176),0.391 E-score
same,binding signal,GST-ATAF1 NAC domain,0.0807 E-score
same,binding signal,[1],0.426 E-score
same,binding signal,GST-NST2(1-184),0.196 E-score
same,binding signal,GST-NTL8 NAC domain,0.0643 E-score
same,binding signal,GST-SND1(1-203),0.263 E-score
